# Records with an inconclusive call do not appear. Entries that show only a call come without a potency. A structure can be active in one record and inactive in another. Calls of active or inactive are those of the source. Unless noted, calls come from the whole dose curve; as a rule, active = well fitted curve in the direction sought with a large enough effect in the repeat runs; inconclusive = weak or mixed curves; inactive = no such curve, though single readings can be large; an effect the other way counts as inactive or inconclusive.
# Tests used:
# [1] = qHTS assay to identify small molecule agonists of the androgen receptor (AR) signaling pathway in the presence of an antagonist - cell viability counter screen (AID 1259379); note: nearly all actives have a fitted effect of over 25% in size; note: potency is the fitted concentration of half-maximal effect
# In short: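 In MDA-kb2 cells (human breast carcinoma, MMTV-luciferase), compounds at 15 concentrations plus 3.0uM nilutamide; 16 hr, 37C, 0% CO2; CellTiter-Fluor fluorescence read for viability.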
# [2] = qHTS assay to identify small molecule antagonists of the estrogen receptor beta (ER-beta) signaling pathway - cell viability counter screen (AID 1259382); note: nearly all actives have a fitted effect of over 55% in size; note: potency is the fitted concentration of half-maximal effect
# In short: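 Tox21 10K library tested in qHTS format on ER-beta-bla HEK293T cells stimulated with 1nM E2; 16 hr treatment at 37C. Same-well CellTiter-Glo luminescence served as the cell viability measure.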
# [3] = qHTS assay to identify small molecule agonists or antagonists of the thyroid stimulating hormone receptor (TSHR) signaling pathway - wild type cell line counter screen (AID 1259384; calls by dose curve)
# In short: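 Wild-type HEK293 cells were plated 18 h at 37 C/5% CO2, pin-dosed with compound plus Ro20-1724 medium, held 30 min at room temperature, then given cAMP-d2 and anti-cAMP-cryptate; fluorescence was read after 1 h. Fifteen concentrations, triplicate.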
# [4] = qHTS assay to identify small molecule agonists of the estrogen receptor alpha (ER-alpha) signaling pathway in the presence of an antagonist - cell viability counter screen (AID 1259386);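 note: cells exposed to compounds for 22 h at 37 °C before the viability read; nearly all actives have a fitted effect of over 30% in size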; note: potency is the fitted concentration of half-maximal effect
# In short: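 Fluorescent CellTiter-Fluor viability signal from VM7Luc4E2 cells, with the reagent added during the final hour of a 22hr compound exposure at 37C in the presence of 10.0nM ICI-182,780.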
# [5] = molecular target: Progesterone receptor (Homo sapiens) (UniProt P06401); test: qHTS assay to identify small molecule agonists of the progesterone receptor (PR) signaling pathway (AID 1346784; calls by dose curve; note: nearly all actives have a fitted effect of over 30% in size)
# In short: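 PR-UAS-bla HEK 293T cells carrying a UAS-driven beta-lactamase reporter were seeded in medium with 2% charcoal-stripped FBS, preincubated 6 hr at 37C, then exposed to compounds in DMSO for 16 hr; agonism was read by LiveBLAzer B/G FRET fluorescence.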
# [6] = qHTS assay to identify small molecule antagonists of the progesterone receptor (PR) signaling pathway - cell viability counter screen (AID 1346798); note: nearly all actives have a fitted effect of over 50% in size; note: potency is the fitted concentration of half-maximal effect
# In short: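 PR-UAS-bla HEK293T cells in medium with 2% charcoal-stripped FBS were treated with compounds plus R5020 for 16 hr at 37C. Cell viability was then read by CellTiter-Glo luminescence after 30 min at room temperature in the same wells.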
# [7] = qHTS assay to identify small molecule antagonists of the TGF-beta/Smad signaling pathway - cell viability counter screen (AID 1346824); note: nearly all actives have a fitted effect of over 50% in size; note: potency is the fitted concentration of half-maximal effect
# In short: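 SBE-bla HEK 293T cells were plated overnight at 37 C, then given compounds in DMSO plus TGF-beta1 (added as 0.25 ng/mL solution) for 5 hr. After the bla read, CellTiter-Glo was added to the same wells and luminescence read after 30 min at room temperature.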
# [8] = qHTS assay to identify small molecule agonists of the TGF-beta/Smad signaling pathway - cell viability counter screen (AID 1346829); note: nearly all actives have a fitted effect of over 45% in size; note: potency is the fitted concentration of half-maximal effect
# In short: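 SBE-bla HEK 293T cells plated overnight, compound exposure 5 hr at 37 C. Viability read in the same wells by CellTiter-Glo luminescence after 30 min at room temperature, following the beta-lactamase read.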
# [9] = qHTS assay to identify small molecule agonists of the TGF-beta/Smad signaling pathway (AID 1346859; active = well fitted activation curve with a large enough effect in the signal ratio in the repeat runs, not every such curve was filed as active; the % refers to the signal ratio; note: series mostly up to about 77 µM)
# In short: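 HEK 293T cells stably carrying a beta-lactamase reporter driven by the Smad binding element were seeded overnight, exposed to DMSO-dissolved compounds for 5 hr at 37 C, 5% CO2, then loaded with FRET substrate for 2 hr at room temperature.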
# [10] = molecular target: Thyrotropin-releasing hormone receptor (Homo sapiens) (UniProt P34981); test: qHTS assay to identify small molecule antagonists of the thyrotropin-releasing hormone receptor (TRHR) signaling pathway (AID 1346877; active = well fitted inhibition curve with a large enough effect in the repeat runs, not every such curve was filed as active; note: series mostly up to about 51 µM)
# In short: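 In this cell-based calcium flux format, HEK293 cells expressing TRHR received test compound for 5 min before the agonist TRH (1 nM final). Dye loading lasted 2 h at 37 °C.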
# [11] = molecular target: Thyrotropin-releasing hormone receptor (Homo sapiens) (UniProt P34981); test: qHTS assay to identify small molecule agonists of the thyrotropin-releasing hormone receptor (TRHR) signaling pathway (AID 1346891; calls by dose curve; note: series mostly up to about 58 µM)
# In short: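 TRHR-expressing HEK293 cells were plated 18 h at 37 °C/5% CO2, loaded with calcium dye 2 h at 37 °C, then given compound in DMSO; fluorescence was read kinetically for 3 min at 1 s intervals.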
# [12] = qHTS assay to identify small molecule agonists of the estrogen receptor beta (ER-beta) signaling pathway - cell viability counter screen (AID 1259380); note: potency is the fitted concentration of half-maximal effect; nearly all actives have a fitted effect of over 30% in size
# In short: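 Viability of ER-beta-UAS-bla HEK293T cells was determined by CellTiter-Glo luminescence following 16 hr treatment with test compounds at 37C.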
# [13] = molecular target: Thyrotropin receptor (Homo sapiens) (UniProt P16473); test: qHTS assay to identify small molecule antagonists of the thyroid stimulating hormone receptor (TSHR) signaling pathway (AID 1259385; calls by dose curve; note: nearly all actives have a fitted effect of over 20% in size; note: potency is the fitted concentration of half-maximal effect)
# In short: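 TSHR-HEK293 cells were plated and held 18 h at 37C/5% CO2, then given compound plus Ro20-1724 and stimulated with TSH at 1.5 ng/mL final. After 30 min at room temperature, cAMP was detected with cAMP-d2/anti-cAMP-cryptate (1 h) by fluorescence.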
# [14] = qHTS assay to identify small molecule agonists of the progesterone receptor (PR) signaling pathway - cell viability counter screen (AID 1346799; calls by dose curve; note: nearly all actives have a fitted effect of over 45% in size; note: potency is the fitted concentration of half-maximal effect)
# In short: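 PR-UAS-bla HEK293T cells, 3,000 per well in medium with 2% charcoal-stripped FBS, were preincubated 6 hr at 37C, then exposed to compounds for 16 hr; viability was read as CellTiter-Glo luminescence after 30 min at room temperature.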
# [15] = molecular target: Progesterone receptor (Homo sapiens) (UniProt P06401); test: qHTS assay to identify small molecule antagonists of the progesterone receptor (PR) signaling pathway (AID 1346795; active = well fitted inhibition curve with a large enough effect in the signal ratio in the repeat runs, not every such curve was filed as active; the % refers to the signal ratio; note: potency is the fitted concentration of half-maximal effect)
# In short: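 PR-UAS-bla HEK293T cells carrying a UAS-driven beta-lactamase reporter were plated in medium with 2% charcoal-stripped FBS and rested 6 hr at 37C. Compounds were added with 1 nM R5020 (final) for 16 hr, then FRET substrate loaded 2 hr at room temperature.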
# [16] = Human pregnane X receptor (PXR) small molecule agonists, qHTS cell viability counter screen (AID 1346977); note: nearly all actives have a fitted effect of over 50% in size; note: potency is the fitted concentration of half-maximal effect
# In short: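 PXR-Luc HepG2 cells in medium with 5% charcoal-stripped FBS were pre-incubated 5hr, then exposed to compounds for 24hr at 37C. Viability was read in the same wells by CellTiter-Fluor fluorescence, reagent added after 23hr with a 1hr incubation.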
# [17] = molecular target: Estrogen receptor (Homo sapiens) (UniProt P03372); test: qHTS assay to identify small molecule agonists of the estrogen receptor alpha (ER-alpha) signaling pathway in the presence of an antagonist (AID 1259383; calls by dose curve; note: top concentration of the series differs between compounds; nearly all actives have a fitted effect of over 15% in size)
# In short: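 In VM7Luc4E2 cells, 4,000 per well, compounds at 15 concentrations were co-incubated 22hr at 37C with 10.0nM final ICI-182,780. Luminescence from the stably transfected 4×ERE-luciferase reporter was recorded 30min after ONE-Glo addition.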
# [18] = molecular target: Androgen receptor (Homo sapiens) (UniProt P10275); test: qHTS assay to identify small molecule agonists of the androgen receptor (AR) signaling pathway in the presence of an antagonist (AID 1259381; calls by dose curve; note: nearly all actives have a fitted effect of over 15% in size)
# In short: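 Here, 15-concentration compound series were pin-transferred onto MDA-kb2 MMTV-luciferase cells already dosed with nilutamide (3.0uM final). After 16hr at 37C, ONE-Glo was added and luminescence read 30min later at room temperature.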
# Sequence of Thyrotropin-releasing hormone receptor (Homo sapiens) (P34981 whole entry, looked up): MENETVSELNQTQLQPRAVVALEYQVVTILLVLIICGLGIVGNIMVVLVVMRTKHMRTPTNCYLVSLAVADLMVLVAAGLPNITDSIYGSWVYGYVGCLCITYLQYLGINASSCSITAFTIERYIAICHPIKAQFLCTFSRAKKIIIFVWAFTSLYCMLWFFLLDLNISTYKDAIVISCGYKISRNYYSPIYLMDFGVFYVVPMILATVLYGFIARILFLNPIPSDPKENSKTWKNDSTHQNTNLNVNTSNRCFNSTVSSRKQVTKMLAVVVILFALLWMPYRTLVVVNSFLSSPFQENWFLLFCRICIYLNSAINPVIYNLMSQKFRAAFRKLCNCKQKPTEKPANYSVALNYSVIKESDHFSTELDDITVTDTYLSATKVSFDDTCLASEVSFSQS
# Sequence of Androgen receptor (Homo sapiens) (P10275 whole entry, looked up): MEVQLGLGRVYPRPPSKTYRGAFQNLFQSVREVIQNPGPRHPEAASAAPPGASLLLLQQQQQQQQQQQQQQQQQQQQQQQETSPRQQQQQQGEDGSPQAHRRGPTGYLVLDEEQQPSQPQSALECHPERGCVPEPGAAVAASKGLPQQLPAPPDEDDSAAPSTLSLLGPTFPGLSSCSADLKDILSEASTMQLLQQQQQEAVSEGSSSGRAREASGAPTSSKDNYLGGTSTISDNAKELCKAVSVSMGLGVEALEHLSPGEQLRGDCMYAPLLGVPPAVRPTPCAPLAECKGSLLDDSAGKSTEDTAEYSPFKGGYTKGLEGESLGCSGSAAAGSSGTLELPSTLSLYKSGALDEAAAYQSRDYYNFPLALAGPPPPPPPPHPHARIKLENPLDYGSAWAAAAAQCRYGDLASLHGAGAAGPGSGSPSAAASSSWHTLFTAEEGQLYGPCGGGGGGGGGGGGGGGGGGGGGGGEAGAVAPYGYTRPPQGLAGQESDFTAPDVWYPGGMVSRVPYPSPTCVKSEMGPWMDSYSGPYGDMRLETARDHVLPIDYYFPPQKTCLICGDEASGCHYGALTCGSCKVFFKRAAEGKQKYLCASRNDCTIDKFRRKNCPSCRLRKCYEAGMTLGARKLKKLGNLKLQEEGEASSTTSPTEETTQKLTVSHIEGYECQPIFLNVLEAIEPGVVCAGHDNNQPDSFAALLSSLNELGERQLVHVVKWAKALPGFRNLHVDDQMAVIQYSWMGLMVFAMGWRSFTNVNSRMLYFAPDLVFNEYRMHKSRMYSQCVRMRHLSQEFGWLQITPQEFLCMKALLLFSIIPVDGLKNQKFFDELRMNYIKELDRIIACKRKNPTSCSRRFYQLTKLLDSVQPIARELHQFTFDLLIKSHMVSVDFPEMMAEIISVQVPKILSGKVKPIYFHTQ
# Sequence of Thyrotropin receptor (Homo sapiens) (P16473 whole entry, looked up): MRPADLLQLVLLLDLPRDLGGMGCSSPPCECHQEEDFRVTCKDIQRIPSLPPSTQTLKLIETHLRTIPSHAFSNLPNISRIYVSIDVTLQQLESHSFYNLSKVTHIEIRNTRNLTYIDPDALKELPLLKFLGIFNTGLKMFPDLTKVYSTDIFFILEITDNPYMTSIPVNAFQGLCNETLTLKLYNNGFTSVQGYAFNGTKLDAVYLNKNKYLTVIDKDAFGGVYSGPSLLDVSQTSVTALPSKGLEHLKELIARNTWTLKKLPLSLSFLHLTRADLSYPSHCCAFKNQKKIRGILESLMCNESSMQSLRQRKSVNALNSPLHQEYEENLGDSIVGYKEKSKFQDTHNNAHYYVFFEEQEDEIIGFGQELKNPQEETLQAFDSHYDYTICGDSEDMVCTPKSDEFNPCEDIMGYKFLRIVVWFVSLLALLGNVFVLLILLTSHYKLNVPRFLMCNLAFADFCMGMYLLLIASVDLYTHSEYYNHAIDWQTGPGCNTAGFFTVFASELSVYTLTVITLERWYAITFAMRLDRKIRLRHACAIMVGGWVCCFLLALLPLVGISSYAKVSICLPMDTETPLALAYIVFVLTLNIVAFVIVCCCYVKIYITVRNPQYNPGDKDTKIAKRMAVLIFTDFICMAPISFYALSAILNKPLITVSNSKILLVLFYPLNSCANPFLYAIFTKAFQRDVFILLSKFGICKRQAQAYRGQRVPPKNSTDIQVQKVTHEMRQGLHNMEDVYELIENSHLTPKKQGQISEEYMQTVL
# Sequence of Progesterone receptor (Homo sapiens) (P06401 whole entry, looked up): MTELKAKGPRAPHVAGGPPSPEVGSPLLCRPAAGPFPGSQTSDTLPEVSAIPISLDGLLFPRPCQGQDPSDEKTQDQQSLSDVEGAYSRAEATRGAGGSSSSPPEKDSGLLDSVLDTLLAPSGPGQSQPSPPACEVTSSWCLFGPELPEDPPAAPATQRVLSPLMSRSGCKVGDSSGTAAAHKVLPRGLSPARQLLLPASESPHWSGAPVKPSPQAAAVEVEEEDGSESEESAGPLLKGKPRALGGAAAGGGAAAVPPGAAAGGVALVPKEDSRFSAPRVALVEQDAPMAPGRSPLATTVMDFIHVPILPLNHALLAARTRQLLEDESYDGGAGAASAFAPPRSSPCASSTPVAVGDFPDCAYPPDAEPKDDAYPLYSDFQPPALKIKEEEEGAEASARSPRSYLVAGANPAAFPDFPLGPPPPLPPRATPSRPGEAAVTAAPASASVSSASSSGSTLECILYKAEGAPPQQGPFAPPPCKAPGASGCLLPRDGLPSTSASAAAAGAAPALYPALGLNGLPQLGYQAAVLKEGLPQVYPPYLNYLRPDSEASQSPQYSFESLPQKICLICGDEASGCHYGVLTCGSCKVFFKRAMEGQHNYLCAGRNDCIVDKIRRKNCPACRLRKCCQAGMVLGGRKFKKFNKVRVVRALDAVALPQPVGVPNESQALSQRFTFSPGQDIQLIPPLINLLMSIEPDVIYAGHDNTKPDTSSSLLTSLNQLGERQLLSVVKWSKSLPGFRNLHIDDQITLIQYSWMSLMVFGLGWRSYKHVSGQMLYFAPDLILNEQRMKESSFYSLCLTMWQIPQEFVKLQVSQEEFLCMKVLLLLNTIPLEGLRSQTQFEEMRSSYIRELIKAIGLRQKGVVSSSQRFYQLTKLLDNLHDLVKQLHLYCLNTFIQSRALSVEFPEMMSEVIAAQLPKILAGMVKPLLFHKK
# Sequence of Estrogen receptor (Homo sapiens) (P03372 whole entry, looked up): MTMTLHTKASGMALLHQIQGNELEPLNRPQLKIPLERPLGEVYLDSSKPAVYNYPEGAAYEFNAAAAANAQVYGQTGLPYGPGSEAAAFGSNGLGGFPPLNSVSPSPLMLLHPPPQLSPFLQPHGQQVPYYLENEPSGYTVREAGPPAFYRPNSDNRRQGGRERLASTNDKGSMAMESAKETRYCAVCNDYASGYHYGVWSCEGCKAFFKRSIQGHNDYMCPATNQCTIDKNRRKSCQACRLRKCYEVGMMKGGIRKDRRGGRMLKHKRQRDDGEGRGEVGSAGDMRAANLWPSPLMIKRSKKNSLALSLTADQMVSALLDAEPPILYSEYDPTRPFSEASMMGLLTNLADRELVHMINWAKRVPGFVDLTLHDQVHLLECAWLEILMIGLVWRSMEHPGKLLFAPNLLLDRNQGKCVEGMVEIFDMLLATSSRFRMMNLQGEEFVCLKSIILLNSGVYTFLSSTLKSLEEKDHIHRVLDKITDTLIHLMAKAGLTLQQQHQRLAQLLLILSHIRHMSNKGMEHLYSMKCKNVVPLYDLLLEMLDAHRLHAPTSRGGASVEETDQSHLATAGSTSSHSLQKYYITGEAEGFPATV
SMILES,Potency [1],Potency [2],outcome [3],Potency [4],Potency [5],Potency [6],Potency [7],Potency [8],outcome [9],Potency [10],Potency [11],Potency [12],Potency [13],Potency [14],Potency [15],Potency [16],Potency [17],Potency [18],outcome [7]
CN(C)c1ccc(N=Nc2ccccc2)cc1,48.6 µM (active),inactive,inactive,48.6 µM (active),inactive,inactive,inactive,inactive,inactive,inactive,inactive,–,–,–,–,–,–,–,–
Clc1ccc(CO/N=C(\Cn2ccnc2)c2ccc(Cl)cc2Cl)c(Cl)c1,–,29.8 µM (active),inactive,–,–,21.1 µM (active),inactive,inactive,inactive,inactive,inactive,29.8 µM (active),26.6 µM (active),15 µM (active),–,–,–,–,–
CSCCCN=C=S,–,inactive,–,inactive,inactive,inactive,inactive,inactive,inactive,inactive,inactive,–,inactive,inactive,inactive,inactive,–,–,–
[Hg+2].[I-].[I-],–,6.86 µM (active),–,61.1 µM (active),–,6.11 µM (active),49 µM (active),54.9 µM (active),–,–,–,–,43.3 µM (active),5.45 µM (active),–,48.6 µM (active),inactive,–,–
Clc1ccc(CSC(Cn2ccnc2)c2ccc(Cl)cc2Cl)cc1 (stereo not drawn),–,13.3 µM (active),–,–,–,6.68 µM (active),inactive,inactive,inactive,inactive,inactive,13.3 µM (active),–,–,–,–,–,–,–
Oc1c(Cl)c(Cl)cc(Cl)c1Cl,–,inactive,inactive,inactive,–,inactive,inactive,inactive,inactive,inactive,inactive,–,inactive,–,–,–,inactive,inactive,–
Nc1ccc(Cc2ccc(N)c(Cl)c2)cc1Cl,–,46.9 µM (active),inactive,–,–,–,inactive,inactive,inactive,inactive,inactive,18.7 µM (active),inactive,–,–,–,inactive,–,–
ClC1=C(Cl)[C@]2(Cl)[C@@H]3[C@@H]4C[C@@H]([C@H]5O[C@@H]45)[C@@H]3[C@@]1(Cl)C2(Cl)Cl,–,–,inactive,inactive,–,–,–,–,–,–,–,–,–,–,–,–,inactive,–,–
O=[N+]([O-])O.O=[N+]([O-])O.[Cd],inactive,54.5 µM (active),–,–,–,3.06 µM (active),–,–,–,–,–,–,inactive,4.86 µM (active),–,5.45 µM (active),–,–,inactive
CC(C)(C)C(O)C(Oc1ccc(-c2ccccc2)cc1)n1cncn1 (stereo not drawn),–,–,inactive,inactive,–,–,–,inactive,inactive,inactive,inactive,–,inactive,–,61.1 µM (active),61.1 µM (active),inactive,inactive,–
CC(C)(O)c1cnn2c(-c3ccc(F)c(-c4c(F)cccc4C#N)c3)cnc2n1,–,inactive,inactive,inactive,–,–,inactive,inactive,–,inactive,–,27.3 µM (active),inactive,–,–,–,–,inactive,–
O=C(O)c1cc[c]([Hg][Cl])cc1,inactive,–,–,inactive,–,–,inactive,inactive,–,inactive,inactive,–,inactive,–,15.4 µM (active),68.6 µM (active),inactive,–,–
Clc1ccc(CCC(Cn2ccnc2)Sc2c(Cl)cccc2Cl)cc1 (stereo not drawn),–,33.5 µM (active),inactive,inactive,–,11.9 µM (active),inactive,inactive,–,–,–,29.8 µM (active),inactive,21.1 µM (active),–,–,–,–,–
Nc1ccc(Sc2ccc(N)cc2)cc1,inactive,–,inactive,inactive,–,–,–,inactive,inactive,inactive,inactive,–,inactive,–,–,–,inactive,–,–
C=CCC1=C(C)C(OC(=O)C2C(C=C(C)C)C2(C)C)CC1=O (stereo not drawn),61.1 µM (active),inactive,inactive,–,–,–,–,inactive,inactive,inactive,–,–,61.1 µM (active),–,–,–,inactive,–,–
CCOCCOC(C)=O,inactive,inactive,–,–,–,–,–,inactive,inactive,inactive,inactive,–,inactive,–,–,inactive,inactive,–,–
O=c1ssc(Cl)c1Cl,68.6 µM (active),–,–,–,–,inactive,–,inactive,inactive,–,–,–,–,inactive,–,inactive,inactive,–,–
CC(=O)/C=C/c1ccc2c(c1)OCO2,–,inactive,–,inactive,inactive,–,inactive,inactive,inactive,–,–,–,inactive,–,–,–,–,inactive,–
Cc1cc(C(C)(C)c2cc(C)c(O)c(C)c2)cc(C)c1O,–,26.4 µM (active),–,–,–,41.8 µM (active),–,–,–,–,inactive,52.7 µM (active),inactive,59.1 µM (active),–,–,–,inactive,–
CCOC(=O)OC1=C(c2cc(C)ccc2C)C(=O)NC12CCC(OC)CC2 (stereo not drawn),inactive,inactive,inactive,inactive,–,inactive,inactive,inactive,inactive,inactive,inactive,–,inactive,inactive,inactive,inactive,inactive,–,–
Cl/C=C\CCl,inactive,inactive,inactive,inactive,inactive,inactive,inactive,inactive,inactive,–,–,–,inactive,inactive,inactive,inactive,–,–,–
CCCCN(CCCC)C(=S)[S-].CCCCN(CCCC)C(=S)[S-].[Zn+2],–,30.6 µM (active),–,24.3 µM (active),–,43.2 µM (active),inactive,inactive,inactive,–,–,13.7 µM (active),–,–,–,13.7 µM (active),inactive,–,–
Oc1c(Br)c(Br)c(Br)c(Br)c1Br,–,inactive,–,inactive,–,–,inactive,inactive,inactive,–,inactive,–,–,–,27.5 µM (active),–,inactive,inactive,–
CC(c1ccc(O)cc1)c1ccc(O)cc1,inactive,45.5 µM (active) and inactive,inactive,inactive,–,–,inactive,inactive,inactive,inactive,inactive,–,inactive,–,–,inactive,–,–,–

# Source: PubChem BioAssay (Tox21)
